Key:
Assay in all cases: DAPPL (digital affinity profiling via proximity ligation, sequencing); 10 mM Tris-HCl pH 7.5, 50 mM NaCl, 1 mM DTT, 4% glycerol, room temperature, 30 min; GST-TFs on glutathione beads, 16-mer random dsDNA library, 0.1% formaldehyde crosslink after washing; high values mean tight binding
FLI1 = target: T1, FLI1 (Homo sapiens, UniProt Q01543 1-452); details: protein: recombinant; tags: N-terminal GST; dsDNA, one strand shown
T1 sequence: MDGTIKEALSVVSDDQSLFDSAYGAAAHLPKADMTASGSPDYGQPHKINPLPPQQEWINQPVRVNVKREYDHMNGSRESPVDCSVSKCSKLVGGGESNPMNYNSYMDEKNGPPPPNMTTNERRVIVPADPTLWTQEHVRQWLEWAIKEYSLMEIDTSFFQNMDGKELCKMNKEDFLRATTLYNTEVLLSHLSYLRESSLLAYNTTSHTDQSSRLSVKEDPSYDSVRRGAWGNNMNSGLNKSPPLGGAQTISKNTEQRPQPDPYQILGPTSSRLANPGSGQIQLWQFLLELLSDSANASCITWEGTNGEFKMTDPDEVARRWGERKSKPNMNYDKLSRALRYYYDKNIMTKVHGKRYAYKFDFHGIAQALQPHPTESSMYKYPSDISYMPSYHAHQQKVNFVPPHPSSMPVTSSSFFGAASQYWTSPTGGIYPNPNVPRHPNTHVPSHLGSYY
Method in brief: (§1)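 GST fusions of human transcription factors were expressed in yeast and captured with glutathione beads. Once given DNA barcodes and pooled alongside a tag-only sample, they were incubated for 30 min at room temperature with 200 nmole of a random double-stranded 16-mer DNA library in Tris/NaCl/DTT/glycerol buffer, then washed, crosslinked (0.1% formaldehyde), proximity-ligated, PCR-amplified and sequenced on an Illumina NextSeq500. The binding signal of each hexamer is its read frequency for a factor divided by its frequency for the tag-only sample.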

ELK1 = target: T2, ELK1 (Homo sapiens, UniProt P19419 1-428); details: protein: recombinant; tags: N-terminal GST; dsDNA, one strand shown
T2 sequence: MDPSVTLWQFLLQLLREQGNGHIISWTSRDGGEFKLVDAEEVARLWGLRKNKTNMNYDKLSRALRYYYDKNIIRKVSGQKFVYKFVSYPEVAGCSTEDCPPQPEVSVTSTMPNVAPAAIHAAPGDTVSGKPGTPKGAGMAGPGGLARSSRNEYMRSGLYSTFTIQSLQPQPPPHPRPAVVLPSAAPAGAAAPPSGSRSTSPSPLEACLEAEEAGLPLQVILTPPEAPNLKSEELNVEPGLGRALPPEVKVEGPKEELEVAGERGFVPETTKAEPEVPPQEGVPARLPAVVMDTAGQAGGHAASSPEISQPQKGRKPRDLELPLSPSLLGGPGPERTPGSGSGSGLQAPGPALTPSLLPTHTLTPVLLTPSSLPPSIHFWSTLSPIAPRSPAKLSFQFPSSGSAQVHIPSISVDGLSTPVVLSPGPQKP
Method in brief: as §1

GABPA = target: T3, GABPA (Homo sapiens, UniProt Q06546 1-454); details: protein: recombinant; tags: N-terminal GST; dsDNA, one strand shown
T3 sequence: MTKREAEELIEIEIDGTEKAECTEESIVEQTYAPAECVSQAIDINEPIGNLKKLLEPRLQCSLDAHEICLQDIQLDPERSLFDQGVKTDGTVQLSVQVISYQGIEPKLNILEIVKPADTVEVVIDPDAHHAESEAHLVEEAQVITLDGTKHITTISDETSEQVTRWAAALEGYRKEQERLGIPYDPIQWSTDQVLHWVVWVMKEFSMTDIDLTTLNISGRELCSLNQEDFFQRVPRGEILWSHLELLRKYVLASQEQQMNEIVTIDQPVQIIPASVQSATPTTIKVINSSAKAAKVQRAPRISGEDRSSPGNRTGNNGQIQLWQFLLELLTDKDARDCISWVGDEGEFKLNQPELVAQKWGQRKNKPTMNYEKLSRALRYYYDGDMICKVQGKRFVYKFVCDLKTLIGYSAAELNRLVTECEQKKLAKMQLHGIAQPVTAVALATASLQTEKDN
Method in brief: as §1

ERG = target: T4, ERG (Homo sapiens, UniProt P11308 1-479); details: protein: recombinant; tags: N-terminal GST; dsDNA, one strand shown
T4 sequence: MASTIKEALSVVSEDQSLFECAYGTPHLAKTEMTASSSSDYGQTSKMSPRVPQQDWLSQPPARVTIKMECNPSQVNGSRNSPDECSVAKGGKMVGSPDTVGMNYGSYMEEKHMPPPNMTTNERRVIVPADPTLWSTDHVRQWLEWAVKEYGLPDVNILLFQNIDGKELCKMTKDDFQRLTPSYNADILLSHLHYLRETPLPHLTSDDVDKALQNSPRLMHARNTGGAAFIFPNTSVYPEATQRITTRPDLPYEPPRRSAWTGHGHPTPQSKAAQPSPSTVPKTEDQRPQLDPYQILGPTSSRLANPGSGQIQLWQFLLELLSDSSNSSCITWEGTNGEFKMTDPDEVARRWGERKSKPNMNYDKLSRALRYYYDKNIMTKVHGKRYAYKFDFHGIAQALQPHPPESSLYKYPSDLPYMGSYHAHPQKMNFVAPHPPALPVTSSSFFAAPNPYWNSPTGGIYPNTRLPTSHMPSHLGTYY
Method in brief: as §1

ELF1 = ELF1 (Homo sapiens, UniProt P32519 1-619); details: protein: recombinant; tags: N-terminal GST; dsDNA, one strand shown
Chain of ELF1 (P32519 whole entry): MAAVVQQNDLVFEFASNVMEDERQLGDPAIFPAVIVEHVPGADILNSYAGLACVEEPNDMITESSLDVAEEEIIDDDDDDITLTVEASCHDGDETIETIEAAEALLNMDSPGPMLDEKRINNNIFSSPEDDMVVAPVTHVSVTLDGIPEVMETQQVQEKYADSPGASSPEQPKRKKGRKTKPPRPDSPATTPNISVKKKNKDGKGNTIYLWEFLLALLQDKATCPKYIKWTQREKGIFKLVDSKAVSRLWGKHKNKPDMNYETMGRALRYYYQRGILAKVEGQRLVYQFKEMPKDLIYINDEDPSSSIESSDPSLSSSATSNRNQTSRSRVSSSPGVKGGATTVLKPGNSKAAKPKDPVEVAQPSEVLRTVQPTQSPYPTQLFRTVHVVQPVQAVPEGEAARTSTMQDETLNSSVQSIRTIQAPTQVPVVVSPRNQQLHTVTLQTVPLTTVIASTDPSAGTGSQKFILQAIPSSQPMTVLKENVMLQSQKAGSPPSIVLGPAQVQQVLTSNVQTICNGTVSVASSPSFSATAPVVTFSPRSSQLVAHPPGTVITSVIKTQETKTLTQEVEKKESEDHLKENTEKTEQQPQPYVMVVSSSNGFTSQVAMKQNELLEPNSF
Method in brief: as §1

EHF = target: T5, EHF (Homo sapiens, UniProt Q9NZC4 1-300); details: protein: recombinant; tags: N-terminal GST; dsDNA, one strand shown
T5 sequence: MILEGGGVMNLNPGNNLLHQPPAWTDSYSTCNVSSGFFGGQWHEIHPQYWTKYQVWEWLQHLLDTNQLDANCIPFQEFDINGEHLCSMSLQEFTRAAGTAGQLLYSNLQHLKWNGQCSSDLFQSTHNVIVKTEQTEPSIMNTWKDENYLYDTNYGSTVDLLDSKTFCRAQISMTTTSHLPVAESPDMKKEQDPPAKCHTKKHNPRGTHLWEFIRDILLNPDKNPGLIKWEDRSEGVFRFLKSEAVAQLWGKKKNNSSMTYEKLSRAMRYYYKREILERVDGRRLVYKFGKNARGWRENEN
Method in brief: as §1

SPI1 = SPI1 (Homo sapiens, UniProt P17947 1-270); details: protein: recombinant; tags: N-terminal GST; dsDNA, one strand shown
Method in brief: as §1

SPIB = SPIB (Homo sapiens, UniProt Q01892 1-262); details: protein: recombinant; tags: N-terminal GST; dsDNA, one strand shown
Chain of SPIB (Q01892 whole entry): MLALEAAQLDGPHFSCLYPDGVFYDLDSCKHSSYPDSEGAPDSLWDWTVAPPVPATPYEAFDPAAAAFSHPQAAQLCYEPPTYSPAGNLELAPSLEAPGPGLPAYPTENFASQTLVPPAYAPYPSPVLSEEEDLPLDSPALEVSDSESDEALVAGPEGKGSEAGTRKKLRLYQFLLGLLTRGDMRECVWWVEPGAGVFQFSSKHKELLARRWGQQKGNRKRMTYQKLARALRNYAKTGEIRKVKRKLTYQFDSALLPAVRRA
Method in brief: as §1

ELK3 = target: T6, ELK3 (Homo sapiens, UniProt P41970 1-407); details: protein: recombinant; tags: N-terminal GST; dsDNA, one strand shown
T6 sequence: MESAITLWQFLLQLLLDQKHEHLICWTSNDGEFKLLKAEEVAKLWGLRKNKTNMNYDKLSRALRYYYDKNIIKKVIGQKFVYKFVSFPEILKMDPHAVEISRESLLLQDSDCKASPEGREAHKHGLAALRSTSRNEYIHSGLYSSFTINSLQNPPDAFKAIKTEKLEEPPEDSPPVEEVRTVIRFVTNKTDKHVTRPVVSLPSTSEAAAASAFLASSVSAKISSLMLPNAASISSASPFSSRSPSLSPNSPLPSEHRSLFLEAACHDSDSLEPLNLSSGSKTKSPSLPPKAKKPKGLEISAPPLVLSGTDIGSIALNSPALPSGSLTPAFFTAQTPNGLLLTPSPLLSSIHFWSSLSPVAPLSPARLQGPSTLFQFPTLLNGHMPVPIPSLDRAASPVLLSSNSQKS
Method in brief: as §1

FEV = target: T7, FEV (Homo sapiens, UniProt Q99581 1-238); details: protein: recombinant; tags: N-terminal GST; dsDNA, one strand shown
T7 sequence: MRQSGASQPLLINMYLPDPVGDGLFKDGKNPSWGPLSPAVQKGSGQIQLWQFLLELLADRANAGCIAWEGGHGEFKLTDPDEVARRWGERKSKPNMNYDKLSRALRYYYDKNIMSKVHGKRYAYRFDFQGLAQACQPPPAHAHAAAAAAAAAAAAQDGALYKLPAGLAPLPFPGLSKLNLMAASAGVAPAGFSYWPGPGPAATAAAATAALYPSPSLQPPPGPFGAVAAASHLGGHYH
Method in brief: as §1

ETV5 = ETV5 (Homo sapiens, UniProt P41161 1-510); details: protein: recombinant; tags: N-terminal GST; dsDNA, one strand shown
Chain of ETV5 (P41161 whole entry): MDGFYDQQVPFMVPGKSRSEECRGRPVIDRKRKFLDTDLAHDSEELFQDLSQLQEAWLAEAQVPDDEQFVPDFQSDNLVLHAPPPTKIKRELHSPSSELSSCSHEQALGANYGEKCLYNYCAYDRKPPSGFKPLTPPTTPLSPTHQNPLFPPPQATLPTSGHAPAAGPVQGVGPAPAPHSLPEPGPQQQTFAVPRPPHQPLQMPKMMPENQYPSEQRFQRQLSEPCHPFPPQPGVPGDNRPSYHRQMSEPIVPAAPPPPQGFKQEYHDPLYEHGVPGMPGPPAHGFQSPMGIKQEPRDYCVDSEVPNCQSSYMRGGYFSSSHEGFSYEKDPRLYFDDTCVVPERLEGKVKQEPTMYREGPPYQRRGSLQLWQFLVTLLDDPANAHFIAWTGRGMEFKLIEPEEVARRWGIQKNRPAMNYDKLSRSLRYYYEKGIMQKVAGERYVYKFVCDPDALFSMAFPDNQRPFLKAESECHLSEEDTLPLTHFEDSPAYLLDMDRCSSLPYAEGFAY
Method in brief: as §1

HSF1 = HSF1 (Homo sapiens, UniProt Q00613 1-529); details: protein: recombinant; tags: N-terminal GST; chain copies: 3; dsDNA, one strand shown
Chain of HSF1 (Q00613 whole entry): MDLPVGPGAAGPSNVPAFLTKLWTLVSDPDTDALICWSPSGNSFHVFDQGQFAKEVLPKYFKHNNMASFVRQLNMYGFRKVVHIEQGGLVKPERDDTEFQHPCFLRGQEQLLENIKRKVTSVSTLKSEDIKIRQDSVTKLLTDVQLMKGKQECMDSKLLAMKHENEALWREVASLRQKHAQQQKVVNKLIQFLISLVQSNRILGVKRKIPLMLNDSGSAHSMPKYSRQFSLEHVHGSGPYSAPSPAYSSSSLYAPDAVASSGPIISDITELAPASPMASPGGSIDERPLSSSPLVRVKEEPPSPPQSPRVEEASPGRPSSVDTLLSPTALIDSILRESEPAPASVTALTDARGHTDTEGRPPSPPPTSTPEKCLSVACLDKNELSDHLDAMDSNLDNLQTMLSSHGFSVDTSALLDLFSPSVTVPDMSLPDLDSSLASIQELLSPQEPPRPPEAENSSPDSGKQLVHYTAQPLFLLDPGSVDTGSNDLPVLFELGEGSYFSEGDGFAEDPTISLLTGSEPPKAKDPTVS
Method in brief: as §1

SPIC = target: T8, SPIC (Homo sapiens, UniProt Q8N5J4 1-248); details: protein: recombinant; tags: N-terminal GST; dsDNA, one strand shown
T8 sequence: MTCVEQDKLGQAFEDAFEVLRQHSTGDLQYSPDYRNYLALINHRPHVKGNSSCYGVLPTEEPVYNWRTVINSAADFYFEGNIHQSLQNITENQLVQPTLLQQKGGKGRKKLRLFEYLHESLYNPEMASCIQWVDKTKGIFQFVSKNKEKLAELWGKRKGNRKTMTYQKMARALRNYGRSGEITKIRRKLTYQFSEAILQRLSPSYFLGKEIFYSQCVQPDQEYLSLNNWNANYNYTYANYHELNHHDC
Method in brief: as §1

ELF4 = ELF4 (Homo sapiens, UniProt Q99607 1-663); details: protein: recombinant; tags: N-terminal GST; dsDNA, one strand shown
Chain of ELF4 (Q99607 whole entry): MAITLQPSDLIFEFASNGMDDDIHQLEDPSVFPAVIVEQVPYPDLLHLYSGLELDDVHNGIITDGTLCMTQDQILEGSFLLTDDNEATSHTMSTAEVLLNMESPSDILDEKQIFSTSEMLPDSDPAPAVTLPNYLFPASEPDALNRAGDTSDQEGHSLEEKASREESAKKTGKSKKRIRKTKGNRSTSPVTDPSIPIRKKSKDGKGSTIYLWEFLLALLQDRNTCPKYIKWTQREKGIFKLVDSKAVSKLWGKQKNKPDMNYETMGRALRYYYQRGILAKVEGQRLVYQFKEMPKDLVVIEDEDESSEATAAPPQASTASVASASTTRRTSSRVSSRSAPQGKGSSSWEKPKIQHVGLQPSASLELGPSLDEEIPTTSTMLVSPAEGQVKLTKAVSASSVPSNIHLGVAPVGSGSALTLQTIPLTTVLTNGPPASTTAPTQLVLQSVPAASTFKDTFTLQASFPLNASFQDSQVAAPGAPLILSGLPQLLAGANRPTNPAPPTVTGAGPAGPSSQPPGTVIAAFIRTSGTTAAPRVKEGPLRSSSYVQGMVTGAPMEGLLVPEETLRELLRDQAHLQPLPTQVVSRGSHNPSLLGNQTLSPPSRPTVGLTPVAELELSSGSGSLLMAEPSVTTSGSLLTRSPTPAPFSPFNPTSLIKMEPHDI
Method in brief: as §1

ELK4 = target: T9, ELK4 (Homo sapiens, UniProt P28324-2 1-405); details: protein: recombinant; tags: N-terminal GST; dsDNA, one strand shown
T9 sequence: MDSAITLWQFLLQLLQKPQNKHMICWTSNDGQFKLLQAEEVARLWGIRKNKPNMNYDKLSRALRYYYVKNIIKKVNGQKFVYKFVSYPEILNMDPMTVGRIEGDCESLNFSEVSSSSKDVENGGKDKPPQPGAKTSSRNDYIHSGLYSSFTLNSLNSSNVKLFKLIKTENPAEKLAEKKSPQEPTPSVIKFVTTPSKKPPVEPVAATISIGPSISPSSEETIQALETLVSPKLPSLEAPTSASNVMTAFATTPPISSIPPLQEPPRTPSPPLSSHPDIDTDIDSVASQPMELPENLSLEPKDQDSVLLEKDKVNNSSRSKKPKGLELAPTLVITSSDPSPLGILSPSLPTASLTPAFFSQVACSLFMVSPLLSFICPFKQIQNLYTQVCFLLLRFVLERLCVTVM
Method in brief: as §1

ETV2 = target: T10, ETV2 (Homo sapiens, UniProt O00321 1-342); details: protein: recombinant; tags: N-terminal GST; dsDNA, one strand shown
T10 sequence: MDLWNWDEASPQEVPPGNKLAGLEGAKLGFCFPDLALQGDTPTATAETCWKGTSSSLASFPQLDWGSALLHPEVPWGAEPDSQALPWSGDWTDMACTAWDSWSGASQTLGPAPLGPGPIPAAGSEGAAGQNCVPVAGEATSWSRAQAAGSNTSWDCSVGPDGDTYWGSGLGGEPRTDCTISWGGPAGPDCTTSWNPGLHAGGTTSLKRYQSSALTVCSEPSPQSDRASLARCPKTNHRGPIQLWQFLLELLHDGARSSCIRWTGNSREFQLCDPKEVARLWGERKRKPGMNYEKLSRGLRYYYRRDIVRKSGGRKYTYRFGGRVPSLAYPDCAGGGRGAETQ
Method in brief: as §1

ELF3 = target: T11, ELF3 (Homo sapiens, UniProt P78545 1-371); details: protein: recombinant; tags: N-terminal GST; dsDNA, one strand shown
T11 sequence: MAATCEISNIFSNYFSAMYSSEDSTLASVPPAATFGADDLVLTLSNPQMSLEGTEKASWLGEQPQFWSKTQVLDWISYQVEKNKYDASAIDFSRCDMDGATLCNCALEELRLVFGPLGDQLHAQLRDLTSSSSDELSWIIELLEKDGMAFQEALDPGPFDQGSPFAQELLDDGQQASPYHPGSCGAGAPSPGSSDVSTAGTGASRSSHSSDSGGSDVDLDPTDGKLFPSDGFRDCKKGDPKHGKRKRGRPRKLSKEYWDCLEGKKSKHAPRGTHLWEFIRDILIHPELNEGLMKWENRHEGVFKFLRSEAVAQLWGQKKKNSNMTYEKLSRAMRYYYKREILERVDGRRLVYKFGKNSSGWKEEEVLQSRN
Method in brief: as §1

CRX = CRX (Homo sapiens, UniProt O43186 1-299); details: protein: recombinant; tags: N-terminal GST; dsDNA, one strand shown
Chain of CRX (O43186 whole entry): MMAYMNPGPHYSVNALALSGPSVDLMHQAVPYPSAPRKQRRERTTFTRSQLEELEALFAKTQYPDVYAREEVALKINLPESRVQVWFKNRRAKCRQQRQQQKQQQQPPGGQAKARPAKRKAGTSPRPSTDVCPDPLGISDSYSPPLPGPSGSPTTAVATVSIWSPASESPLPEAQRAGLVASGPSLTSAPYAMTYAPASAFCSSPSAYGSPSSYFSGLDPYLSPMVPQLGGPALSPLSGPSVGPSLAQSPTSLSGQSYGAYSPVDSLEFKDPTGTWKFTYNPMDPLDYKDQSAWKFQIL
Method in brief: as §1

ETV1 = ETV1 (Homo sapiens, UniProt P50549 1-477); details: protein: recombinant; tags: N-terminal GST; dsDNA, one strand shown
Chain of ETV1 (P50549 whole entry): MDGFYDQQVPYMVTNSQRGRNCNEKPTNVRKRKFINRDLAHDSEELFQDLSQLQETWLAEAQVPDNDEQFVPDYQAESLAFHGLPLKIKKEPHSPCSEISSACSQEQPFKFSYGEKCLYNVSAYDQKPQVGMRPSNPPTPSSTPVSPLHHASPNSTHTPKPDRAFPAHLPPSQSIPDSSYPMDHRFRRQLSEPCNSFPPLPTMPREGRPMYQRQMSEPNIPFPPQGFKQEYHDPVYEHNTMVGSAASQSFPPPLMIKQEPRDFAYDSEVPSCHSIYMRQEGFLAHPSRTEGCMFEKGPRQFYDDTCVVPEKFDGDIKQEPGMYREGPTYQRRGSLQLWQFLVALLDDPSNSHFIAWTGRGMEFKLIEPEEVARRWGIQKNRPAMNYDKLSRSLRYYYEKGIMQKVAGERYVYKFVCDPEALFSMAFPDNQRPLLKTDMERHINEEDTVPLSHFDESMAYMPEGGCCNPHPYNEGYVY
Method in brief: as §1

In the case of CTGGCT, the binding signal (FLI1) is reported as 1.33 fold enrichment (6-mer frequency, TF over GST control), the binding signal (ELK1) is reported as 1.31 fold enrichment (6-mer frequency, TF over GST control) and the binding signal (GABPA) is reported as 1.37 fold enrichment (6-mer frequency, TF over GST control). The binding signal (ERG) was 1.3 fold enrichment (6-mer frequency, TF over GST control), the binding signal (ELF1) was 1.25 fold enrichment (6-mer frequency, TF over GST control) and the binding signal (EHF) was 1.26 fold enrichment (6-mer frequency, TF over GST control). For the same sequence, the binding signal (SPI1) was 1.18 fold enrichment (6-mer frequency, TF over GST control), the binding signal (SPIB) was 1.22 fold enrichment (6-mer frequency, TF over GST control) and the binding signal (ELK3) was 1.12 fold enrichment (6-mer frequency, TF over GST control). The binding signal (FEV) was 1.16 fold enrichment (6-mer frequency, TF over GST control), the binding signal (ETV5) was 1.13 fold enrichment (6-mer frequency, TF over GST control) and the binding signal (HSF1) was 1.27 fold enrichment (6-mer frequency, TF over GST control). The binding signal (SPIC) was 1.13 fold enrichment (6-mer frequency, TF over GST control), the binding signal (ELF4) was 1.18 fold enrichment (6-mer frequency, TF over GST control) and the binding signal (ELK4) was 1.42 fold enrichment (6-mer frequency, TF over GST control). For the same sequence, the binding signal (ETV2) was 1.5 fold enrichment (6-mer frequency, TF over GST control), the binding signal (ELF3) was 1.19 fold enrichment (6-mer frequency, TF over GST control) and the binding signal (CRX) was 1.21 fold enrichment (6-mer frequency, TF over GST control). For the same sequence, the binding signal (ETV1) was 1.1 fold enrichment (6-mer frequency, TF over GST control).
